Among the data in PubChem BioAssay (Tox21) are Potency and outcome values, retold here.

Assay [1] in a line: Nuclear factor erythroid 2-related factor 2/antioxidant responsive element (Nrf2/ARE) small molecule agonists: qHTS cell viability counter screen in human keratinocytes (AID 1919968; active means well fitted curve in the direction sought with a large enough effect in the repeat runs; an effect the other way counts as inactive or inconclusive; further: nearly all actives have a fitted effect of over 55% in size; further: potency means the concentration at half of the fitted maximal effect). Put shortly:
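In human HaCaT keratinocytes stably expressing an ARE-driven luciferase, compound exposure lasted 23 h at 37 C under 5% CO2. Viable cells are quantified with a protease-based fluorogenic reagent (CellTiter-Fluor) read 1 h after addition.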

Assay [2] is described as follows: Nuclear factor erythroid 2-related factor 2/antioxidant responsive element (Nrf2/ARE) small molecule agonists: luciferase reporter gene qHTS assay in human keratinocytes (AID 1919969). Further: nearly all actives have a fitted effect of over 35% in size. Further: potency means the concentration at half of the fitted maximal effect.
In assay [3] the target is Gonadotropin-releasing hormone receptor (Homo sapiens) (UniProt P30968). In words: Human gonadotropin-releasing hormone receptor (GnRHR) small molecule agonists, calcium flux assay in GnRHR-HEK293 cells (AID 1920063). Further: nearly all actives have a fitted effect of over 35% in size. In short, it runs like this: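 Intracellular calcium rise is the read-out: engineered human GnRHR HEK293 cells, dye-loaded, are exposed to DMSO-dissolved compounds and fluorescence at Ex/Em 480/540 is tracked for 3 min.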

For assay [4], the target named is KiSS-1 receptor (Homo sapiens) (UniProt Q969F8). Put plainly: Human kisspeptin (KISS1R) small molecule agonists, calcium flux assay in KISS1R-HEK293 cells (AID 1920064; active means well fitted curve in the direction sought with a large enough effect in the repeat runs; an effect the other way counts as inactive or inconclusive). In short, it runs like this:
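Concentration-response testing used 15 concentrations in triplicate on human KISS1R-expressing HEK293 cells. Calcium-dependent fluorescence (Ex/Em 480/540) was followed kinetically for 3 min after compound transfer.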

A short description of assay [5]: G protein-coupled receptor (GPCR) small molecule agonists, calcium flux assay: HEK293 wild type cell line counter screen (AID 1920065). In short, it runs like this:
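Fluorescence intensity signals activation. After overnight (18 h) culture and a 1 h calcium dye load at 37 C, compounds are added by pin tool and the plate read at 480/540 nm for 3 min in 1 s steps.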

Assay [6] can be described thus: p53 small molecule agonists, cell-based qHTS assay with human liver microsomes (AID 1963577).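 Further: p53 response element beta-lactamase reporter cells with liver microsomes plus NADPH.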 In short, it runs like this:
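HLM-supplemented p53RE-bla reporter assay: 16 h compound exposure at 37 C, microsomes and NADPH each 0.5 mg/mL final, read by fluorescence intensity.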

Assay [7] is described as follows: p53 small molecule agonists, cell-based qHTS assay with rat liver microsomes (AID 1963578). In short, it runs like this: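 Quantitative HTS of the Tox21 10K library: p53RE-bla cells, rat liver microsomes plus NADPH at 0.5 mg/mL final each, 16 h at 37 C, beta-lactamase fluorescence detection.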
The nature of assay [8]: p53 small molecule agonists, cell-based qHTS assay with human liver microsomes: qHTS cell viability counter screen (AID 1963579). Further: nearly all actives have a fitted effect of over 45% in size. Put shortly: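 Viability of p53RE-bla cells is measured as CellTiter-Glo luminescence following a 16 h, 37 C incubation with compound, liver microsomes from human donors and NADPH.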
Assay [9] is described as follows: p53 small molecule agonists, cell-based qHTS assay with rat liver microsomes: qHTS cell viability counter screen (AID 1963580). Further: nearly all actives have a fitted effect of over 45% in size. Put shortly: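 After the beta-lactamase ratio was read, CellTiter-Glo was added to the same wells and luminescence measured at 30 min; cells had been treated 16 h at 37 C with compounds, rat liver microsomes and NADPH (0.5 mg/mL final each).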

Assay [10] can be described thus: p53 small molecule agonists, cell-based qHTS assay (AID 1963582; active means well fitted activation curve with a large enough effect in the signal ratio in the repeat runs, not every such curve was filed as active; the % refers to the signal ratio). In short, it runs like this:
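After plating, p53RE-bla cells sat 5 h in the incubator; compounds or DMSO vehicle were pinned in; a 16 h incubation at 37 C followed; FRET substrate was added and, 2 h later at RT, fluorescence was measured.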

Assay [11] can be described thus: cAMP Responsive Elements (CRE) small molecule agonists, cell-based qHTS assay (AID 1963590). Put shortly:
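Compound exposure lasted 3 h at 37 C/5% CO2 in CRE-bla HEK 293T cells grown in assay medium with 10% dialyzed FBS and 25 mM HEPES. Reporter signal came from LiveBLAzer B/G FRET substrate, 2 h, room temperature.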

Assay [12] has as its target D(2) dopamine receptor (Homo sapiens) (UniProt P14416). In words: Dopamine D2 receptor (DRD2) small molecule agonists, cell-based qHTS assay (AID 1963594). Further: nearly all actives have a fitted effect of over 35% in size. In short, it runs like this:
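HEK293 cells stably expressing human DRD2, pre-treated with PDE inhibitor Ro20-1724 (0.1 mM final) and compound 10 min at room temperature, then stimulated with NKH477 (200nM […]) for 30 min. cAMP read by HTRF (665/620 nm).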

The target is the same in assay [13]. In words: Dopamine D2 receptor (DRD2) small molecule antagonists, cell-based qHTS assay (AID 1963595; active means well fitted inhibition curve with a large enough effect in the signal ratio in the repeat runs, with a control signal flat; the % refers to the signal ratio). Put shortly: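 HEK293 cells stably expressing DRD2, preincubated with 0.1 mM Ro20-1724 and compounds 10 min, were stimulated with 200 nM NKH477 plus 12 nM quinpirole for 30 min at room temperature; cAMP measured by HTRF (665/620 nm).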
Assay [14] deals with 5-hydroxytryptamine receptor 2A (Homo sapiens) (UniProt P28223). Put plainly: 5-hydroxytryptamine receptor 2A (HTR2A) small molecule agonists, cell-based qHTS assay (AID 1963587). Further: nearly all actives have a fitted effect of over 30% in size. Put shortly: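 CHO cells stably expressing human HTR2A, plated 18 h, loaded with calcium dye 1 h at 37 C. Agonist mode: compounds added and intracellular calcium fluorescence recorded kinetically for 2 min at 1 sec intervals.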

Assay [15] deals with Muscarinic acetylcholine receptor M1 (Homo sapiens) (UniProt P11229). Put plainly: Cholinergic receptor muscarinic 1 (CHRM1) small molecule antagonists, cell-based qHTS assay (AID 1963588). Further: nearly all actives have a fitted effect of over 40% in size. Put shortly: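 Compounds were tested at 15 concentrations in three independent runs. Dye-loaded CHRM1-CHO cells were exposed 5 min at room temperature before stimulation by acetylcholine added at 50nM. Intracellular calcium was read kinetically on FDSS for 3 min.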

Assay [16] shares this target. Put plainly: Cholinergic receptor muscarinic 1 (CHRM1) small molecule agonists, cell-based qHTS assay (AID 1963589). Further: nearly all actives have a fitted effect of over 35% in size. In short, it runs like this:
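Fluorescent calcium dye reports M1 activation in stably transfected CHO cells. Compounds, 15 concentrations, added after 1 h dye loading at 37 C; kinetic reading at 1 sec intervals.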

Assay [17] is described as follows: cAMP Responsive Elements (CRE) small molecule antagonists, cell-based qHTS assay (AID 1963591; active means well fitted inhibition curve with a large enough effect in the signal ratio in the repeat runs, not every such curve was filed as active; the % refers to the signal ratio). In short, it runs like this:
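Stimulation used NKH477 at a final 0.25 uM for 3 h in compound-treated CRE-bla HEK293T cells, seeded 18 h beforehand. Reporter activity was measured with LiveBLAzer B/G FRET substrate after 2 h at room temperature.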

Assay [18] has as its target Beta-2 adrenergic receptor (Homo sapiens) (UniProt P07550). Put plainly: Adrenergic beta2 receptor (ADRB2) small molecule antagonists, cell-based qHTS assay (AID 1963592). Further: series mostly up to about 92 µM; nearly all actives have a fitted effect of over 50% in size. In short, it runs like this: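 Assay format: CHO-ADRB2 cells, 18-20hr seeding at 37C/5% CO2, then compound plus 1nM isoproterenol agonist mix for 0.5hr RT. Homogeneous time-resolved fluorescence cAMP detection after 1hr, expressed as 665/615 nm ratio.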

For assay [19], the target named is 5-hydroxytryptamine receptor 2A (Homo sapiens) (UniProt P28223). In words: 5-hydroxytryptamine receptor 2A (HTR2A) small molecule antagonists, cell-based qHTS assay (AID 1963586). Further: nearly all actives have a fitted effect of over 45% in size. In short, it runs like this:
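CHO cells stably expressing human HTR2A were plated for 18 h at 37 C, then loaded with calcium dye for 1 h. Compounds were preincubated 5 min at room temperature before DOI (4 nM solution) was added. Kinetic fluorescence was read for 3 min.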

A number with no mark means an inactive call. Records with an inconclusive call do not appear. The source made the active and inactive calls. Unless noted, the call rests on the fitted dose curve.

Sequence of 5-hydroxytryptamine receptor 2A (Homo sapiens) (P28223 whole entry, looked up): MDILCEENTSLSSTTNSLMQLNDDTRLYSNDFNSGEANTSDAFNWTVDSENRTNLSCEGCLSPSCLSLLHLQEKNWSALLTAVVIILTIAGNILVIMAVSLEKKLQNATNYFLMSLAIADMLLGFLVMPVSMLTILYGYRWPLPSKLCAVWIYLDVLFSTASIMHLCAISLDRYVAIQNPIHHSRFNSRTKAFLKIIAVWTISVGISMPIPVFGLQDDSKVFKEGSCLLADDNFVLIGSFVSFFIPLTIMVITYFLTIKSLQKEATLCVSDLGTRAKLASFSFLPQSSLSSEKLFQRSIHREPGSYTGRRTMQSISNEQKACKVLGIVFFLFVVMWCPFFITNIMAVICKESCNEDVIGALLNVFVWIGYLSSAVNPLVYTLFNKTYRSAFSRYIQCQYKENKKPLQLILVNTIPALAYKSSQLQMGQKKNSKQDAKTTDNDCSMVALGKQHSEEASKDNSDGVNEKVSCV
Sequence of Beta-2 adrenergic receptor (Homo sapiens) (P07550 whole entry, looked up): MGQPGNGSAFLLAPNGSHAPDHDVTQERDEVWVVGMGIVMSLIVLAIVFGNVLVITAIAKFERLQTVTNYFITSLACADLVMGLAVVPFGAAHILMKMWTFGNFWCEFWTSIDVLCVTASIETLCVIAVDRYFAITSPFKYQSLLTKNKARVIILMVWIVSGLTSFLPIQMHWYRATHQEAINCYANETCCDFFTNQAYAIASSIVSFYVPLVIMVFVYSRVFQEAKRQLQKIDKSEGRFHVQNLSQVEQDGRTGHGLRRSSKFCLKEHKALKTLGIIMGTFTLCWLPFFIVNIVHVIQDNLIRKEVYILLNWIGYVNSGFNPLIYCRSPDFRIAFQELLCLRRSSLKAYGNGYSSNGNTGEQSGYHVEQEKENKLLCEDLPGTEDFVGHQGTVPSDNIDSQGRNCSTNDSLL
Sequence of KiSS-1 receptor (Homo sapiens) (Q969F8 whole entry, looked up): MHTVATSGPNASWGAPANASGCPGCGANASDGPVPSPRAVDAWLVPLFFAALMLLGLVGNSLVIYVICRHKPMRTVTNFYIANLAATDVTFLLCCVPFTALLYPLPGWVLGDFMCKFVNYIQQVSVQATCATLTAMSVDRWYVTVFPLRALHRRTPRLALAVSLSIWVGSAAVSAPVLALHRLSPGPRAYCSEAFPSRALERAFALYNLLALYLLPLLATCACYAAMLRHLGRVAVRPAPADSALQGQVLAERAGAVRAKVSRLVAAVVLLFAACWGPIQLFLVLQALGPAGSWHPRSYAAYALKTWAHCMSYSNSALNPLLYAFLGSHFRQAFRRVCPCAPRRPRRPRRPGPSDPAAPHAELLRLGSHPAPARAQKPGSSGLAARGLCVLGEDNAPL
Sequence of D(2) dopamine receptor (Homo sapiens) (P14416 whole entry, looked up): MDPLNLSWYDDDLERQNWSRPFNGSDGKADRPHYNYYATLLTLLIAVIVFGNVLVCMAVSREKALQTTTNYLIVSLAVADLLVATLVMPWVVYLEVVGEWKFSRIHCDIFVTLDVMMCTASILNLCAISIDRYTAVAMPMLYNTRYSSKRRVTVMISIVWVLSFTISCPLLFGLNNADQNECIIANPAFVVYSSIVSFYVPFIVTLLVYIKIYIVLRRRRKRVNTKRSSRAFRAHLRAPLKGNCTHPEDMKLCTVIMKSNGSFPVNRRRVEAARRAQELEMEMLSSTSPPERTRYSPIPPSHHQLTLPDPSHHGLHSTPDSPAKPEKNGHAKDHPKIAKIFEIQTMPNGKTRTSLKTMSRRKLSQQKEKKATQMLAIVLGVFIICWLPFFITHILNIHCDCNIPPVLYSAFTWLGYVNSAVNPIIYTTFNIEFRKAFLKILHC
Sequence of Muscarinic acetylcholine receptor M1 (Homo sapiens) (P11229 whole entry, looked up): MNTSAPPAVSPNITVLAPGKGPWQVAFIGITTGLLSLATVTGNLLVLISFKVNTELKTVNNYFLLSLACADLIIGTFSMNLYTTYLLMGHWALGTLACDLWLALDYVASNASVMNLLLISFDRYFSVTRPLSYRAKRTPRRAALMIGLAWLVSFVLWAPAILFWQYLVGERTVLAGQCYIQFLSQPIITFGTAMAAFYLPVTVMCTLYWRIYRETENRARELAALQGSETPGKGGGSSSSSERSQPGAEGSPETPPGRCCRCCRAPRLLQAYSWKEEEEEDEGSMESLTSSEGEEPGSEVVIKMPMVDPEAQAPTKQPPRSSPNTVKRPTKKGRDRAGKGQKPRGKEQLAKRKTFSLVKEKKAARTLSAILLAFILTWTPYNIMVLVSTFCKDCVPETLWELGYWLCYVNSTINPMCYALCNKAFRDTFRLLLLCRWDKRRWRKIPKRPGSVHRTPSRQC
Sequence of Gonadotropin-releasing hormone receptor (Homo sapiens) (P30968 whole entry, looked up): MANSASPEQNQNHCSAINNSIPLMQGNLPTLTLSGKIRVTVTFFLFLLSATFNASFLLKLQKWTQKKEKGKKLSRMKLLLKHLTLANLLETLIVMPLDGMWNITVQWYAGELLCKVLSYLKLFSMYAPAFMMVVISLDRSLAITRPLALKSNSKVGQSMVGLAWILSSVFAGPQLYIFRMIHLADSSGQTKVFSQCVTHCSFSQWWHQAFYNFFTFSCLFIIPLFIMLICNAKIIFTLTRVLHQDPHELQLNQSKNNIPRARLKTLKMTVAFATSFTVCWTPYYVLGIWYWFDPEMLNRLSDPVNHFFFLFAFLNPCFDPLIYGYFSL

As to `NC(=O)CC[C@@H]1NC(=O)[C@H](Cc2ccccc2)NC(=O)[C@H](Cc2ccc(O)cc2)NC(=O)CCSSC[C@@H](C(=O)N2CCC[C@H]2C(=O)N[C@@H](CCCN=C(N)N)C(=O)NCC(N)=O)NC(=O)[C@H](CC(N)=O)NC1=O`, the Potency entry in assay [1], in [2], in assay [3], in assay [6], in assay [7] and in [8] was “inactive” in each case. Besides, the Potency entry in assay [9], in assay [10], in assay [11], in [12] and in assay [13] was “inactive” in each case. Besides, the result in assay [4] and in assay [5] was inactive.

As for `O=C(OCC(COC(=O)c1ccccc1)(COC(=O)c1ccccc1)COC(=O)c1ccccc1)c1ccccc1`, the Potency result in [1], in assay [2], in assay [3], in [6], in assay [7] and in [8] was “inactive” in each case. The Potency entry in assay [9], in [14], in [15], in [16], in [17] and in assay [18] was “inactive” throughout. For the same molecule, the Potency result in assay [12] and in assay [13] was “inactive” in each case. Further, the outcome in [4] and in assay [5] was inactive.

For `COc1ccc(Nc2ccc(OC)cc2)cc1`, the Potency result in assay [1], in assay [3], in assay [6], in assay [7], in [8] and in assay [9] was “inactive” each time. The Potency result in assay [19], in [14], in [15], in [16], in assay [11] and in [17] was “inactive” in each case. For the same molecule, the Potency result in assay [18], in assay [12] and in assay [13] was “inactive” in each case. In addition, the Potency in assay [2] was 27.8 µM (active). Moreover, the result in assay [4] and in assay [5] was inactive.

In the case of `NC(=O)COCCN1CCN(C(c2ccccc2)c2ccc(Cl)cc2)CC1` (stereo not given), the Potency result in [1], in [2], in [3], in assay [6], in assay [7] and in assay [8] was “inactive” in each case. Besides, the Potency entry in assay [9], in [19], in [14], in [16], in [11] and in assay [17] was “inactive” in each case. Further, the Potency entry in assay [18] and in assay [13] was “inactive” throughout. Further, the outcome in [4] and in [5] was inactive.

Consider `O=S(=O)(O)c1ccc(N=Nc2c(O)ccc3ccccc23)cc1`, for which, in assay [1], the Potency is 61.1 µM (active). Further, the Potency result in assay [2], in assay [3], in [6], in assay [7], in assay [8] and in assay [9] was “inactive” in each case. For the same molecule, the Potency entry in [19], in assay [14], in assay [15], in assay [16], in assay [18] and in [12] was “inactive” each time. Also, the result in [4] and in [5] was inactive.

As for `Oc1cc(O)c(Cl)cc1Cl`, the Potency result in assay [1], in [3], in [6], in assay [7], in [8] and in [9] was “inactive” in each case. Also, the Potency result in assay [19], in assay [14], in assay [15], in assay [16], in assay [11] and in [17] was “inactive” throughout. For the same molecule, the Potency result in assay [18], in assay [12] and in [13] was “inactive” in each case. Also, in assay [2], the Potency was 55.8 µM (active). Moreover, the outcome in assay [4] and in [5] was inactive.

As to `Nc1c(N=Nc2ccc(-c3ccc(N=Nc4cc(S(=O)(=O)O)c5ccccc5c4N)cc3)cc2)cc(S(=O)(=O)O)c2ccccc12`, the Potency in assay [1] is 30.6 µM (active). Further, the Potency entry in assay [2], in assay [3], in assay [6], in assay [7], in assay [8] and in [9] was “inactive” in each case. Further, the Potency entry in [19], in assay [15], in assay [16], in assay [11] and in assay [17] was “inactive” each time. Besides, the result in assay [4] and in [5] was inactive.

On to `O=C(NS(=O)(=O)/C=C/c1ccccc1)c1ccc(F)cc1Cl`, for which the Potency result in assay [1], in assay [3], in assay [6], in [7], in [8] and in assay [9] was “inactive” each time. The Potency result in assay [14], in [15], in assay [16], in [11], in assay [18] and in assay [12] was “inactive” in each case. The Potency in assay [2] is 27.3 µM (active). Besides, the outcome in [4] and in [5] was inactive.
